Source: PubChem BioAssay (Tox21)
Several values for one entry are separate records, joined by “and”; a condition that tells them apart may be missing. Equal entries are not always repeated. Results filed as inconclusive are left out. Activity calls are given as the source filed them. The call rests on the fitted dose curve.

Tests used:
[1] = molecular target: Acetylcholinesterase (Homo sapiens) (UniProt P22303); experiment: Acetylcholinesterase (AChE) small molecule antagonists: colormetric cell-based qHTS assay (AID 1347395); further: nearly all actives have a fitted effect of over 30% in size; further: potency means the concentration at half of the fitted maximal effect
Acetylcholinesterase (Homo sapiens), sequence (P22303 whole entry, looked up): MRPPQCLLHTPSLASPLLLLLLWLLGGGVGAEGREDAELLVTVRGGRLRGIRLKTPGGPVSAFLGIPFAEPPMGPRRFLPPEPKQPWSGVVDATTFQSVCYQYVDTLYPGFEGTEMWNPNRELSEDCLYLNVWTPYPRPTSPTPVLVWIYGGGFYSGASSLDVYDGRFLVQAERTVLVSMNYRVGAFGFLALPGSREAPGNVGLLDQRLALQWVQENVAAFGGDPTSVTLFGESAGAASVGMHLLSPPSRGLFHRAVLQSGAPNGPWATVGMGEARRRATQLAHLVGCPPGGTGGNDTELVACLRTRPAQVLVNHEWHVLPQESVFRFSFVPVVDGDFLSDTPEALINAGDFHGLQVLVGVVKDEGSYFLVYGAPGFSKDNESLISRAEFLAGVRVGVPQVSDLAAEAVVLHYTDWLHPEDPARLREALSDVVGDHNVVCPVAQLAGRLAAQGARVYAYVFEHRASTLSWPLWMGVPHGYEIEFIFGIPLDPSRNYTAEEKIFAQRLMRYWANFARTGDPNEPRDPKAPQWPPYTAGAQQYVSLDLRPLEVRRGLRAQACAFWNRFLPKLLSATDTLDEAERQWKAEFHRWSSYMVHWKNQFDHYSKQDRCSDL
Method in brief: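 Quantitative HTS in attached SH-SY5Y cells: 30 min compound exposure, then 90 min with acetylthiocholine and DTNB at 37 C; colour from thiocholine reports AChE activity.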

[2] = molecular target: Acetylcholinesterase (Homo sapiens) (UniProt P22303); experiment: Acetylcholinesterase (AChE) small molecule antagonists: enzyme-based qHTS assay (AID 1347397); conditions: Potency: AChE enzyme activity inhibition; outcome: AChE enzyme activity inhibition; further: nearly all actives have a fitted effect of over 55% in size; further: potency means the concentration at half of the fitted maximal effect
Method in brief: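 Enzyme inhibition was scored from DTNB-detected thiocholine formed by recombinant human AChE acting on acetylthiocholine. The 30 min compound preincubation and 10 min substrate reaction were both run at room temperature, with DMSO as vehicle control.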

[3] = molecular target: Acetylcholinesterase (Homo sapiens) (UniProt P22303); experiment: Acetylcholinesterase (AChE) small molecule antagonists: fluorescence cell-based qHTS assay (AID 1347398); conditions: Potency: AChE activity; outcome: AChE activity; further: nearly all actives have a fitted effect of over 50% in size; further: potency means the concentration at half of the fitted maximal effect
Method in brief: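 Endogenous acetylcholinesterase of SH-SY5Y neuroblastoma cells is measured in situ. After overnight attachment and 30 min compound exposure, cells receive acetylthiocholine and Thiolite Green; fluorescence is read after 40 min at room temperature.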

[4] = molecular target: Acetylcholinesterase (Homo sapiens) (UniProt P22303); experiment: Acetylcholinesterase (AChE) small molecule antagonists: enzyme-based qHTS assay with human liver microsomes (AID 1347399); conditions: Potency: qHTS inhibition; outcome: qHTS inhibition; further: nearly all actives have a fitted effect of over 60% in size
Method in brief: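 Recombinant human AChE (50 mU/mL in the enzyme mix) and human liver microsomes (0.25 mg/mL final) were preincubated with compound and NADPH (0.25 mg/mL final) for 30 min at 37 C. Acetylthiocholine/DTNB was then added; thiocholine was read colorimetrically after 10 min at room temperature.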

Measured: Potency

CCCCC(CC)COC(=O)CCCCCCCC(=O)OCC(CC)CCCC (stereo not given)
inactive: [1] | [2] | [3] | [4]

c1ccc2ncccc2c1
inactive: [1] | [2] | [3] | [4]

CC#N
inactive: [1] | [2] | [3] | [4]

CC(C)CCCCCOC(=O)CCS
inactive: [1] | [2] | [3] | [4]

COc1nc(N)nc2nc[nH]c12
inactive: [1] | [2] | [3] | [4]

CC(COC(C)(C)C)OCCCO (stereo not given)
inactive: [1] | [2] | [3] | [4]

CCCCC(CC)COC(=O)COc1ccc(Cl)cc1C (stereo not given)
inactive: [1] | [2] | [3] | [4]

c1cc(N(CC2CO2)CC2CO2)ccc1OCC1CO1 (stereo not given)
inactive: [1] | [2] | [3] | [4]

Cc1cccc(Nc2cc(Cl)nc(SCC(=O)O)n2)c1C
inactive: [1] | [2] | [3] | [4]

CC1(C)O[C@@H]2[C@@H](CO[C@@]3(COS(N)(=O)=O)OC(C)(C)O[C@@H]23)O1
inactive: [1] | [2] | [3] | [4]

CCOc1ccc(NC(C)=O)cc1N
inactive: [1] | [2] | [3] | [4]

FC(F)(F)c1ccccc1
inactive: [1] | [2] | [3] | [4]

CCOCOCC
inactive: [1] | [2] | [3] | [4]

Clc1ccc2c(Cl)ccnc2c1
inactive: [1] | [2] | [3] | [4]

Cc1cnccn1
inactive: [1] | [2] | [3] | [4]

CCc1c(C)cc(N)c(CC)c1N
active: [1] 39.9 µM | [2] 71 µM | [3] 39.9 µM
inactive: [4]

CC(=O)OC/C=C(/C)CCC=C(C)C
inactive: [1] | [2] | [3] | [4]

O=C(Nc1ccccc1)OCC(CN1CCCCC1)OC(=O)Nc1ccccc1 (stereo not given)
inactive: [1] | [2] | [3] | [4]

Brc1cc(Oc2cc(Br)c(Br)c(Br)c2Br)c(Br)c(Br)c1Br
inactive: [1] | [2] | [3] | [4]

CC(=O)[C@@]1(O)CC[C@H]2[C@@H]3C[C@H](C)C4=CC(=O)CC[C@]4(C)[C@H]3CC[C@@]21C
inactive: [1] | [2] | [3] | [4]

O=C(O)c1cccc(Oc2ccccc2)c1
inactive: [1] | [2] | [3] | [4]

NNC(=O)c1cccc(C(=O)NN)c1
inactive: [1] | [2] | [3] | [4]

CC1(C)S[C@@H]2[C@H](NC(=O)Cc3ccccc3)C(=O)N2[C@H]1C(=O)O (tested in a mixture with another compound)
inactive: [1] | [2] | [3] | [4]

Cc1c(C(C)C)c(=O)n(-c2ccccc2)n1C
inactive: [1] | [2] | [3] | [4]

Cc1cc(O)c(C(C)C)cc1Cl
inactive: [1] | [2] | [3] | [4]

O=C1c2ccccc2C(=O)c2c(O)ccc(O)c21
inactive: [1] | [2] | [3] | [4]

Nc1ccc(Cl)c(N)c1
inactive: [1] | [2] | [3] | [4]

O=C(c1ccccc1)C(O)c1ccccc1 (stereo not given)
inactive: [1] | [2] | [3] | [4]

COCCCN
inactive: [1] | [2] | [3] | [4]

Nc1ccc(S(=O)(=O)Nc2ccccn2)cc1
inactive: [1] | [2] | [3] | [4]

Cc1c(C)c2c(c(C)c1OC(=O)c1cccnc1)CC[C@@](C)(CCC[C@H](C)CCC[C@H](C)CCCC(C)C)O2
inactive: [1] | [2] | [3] | [4]

COCC(C)N (stereo not given)
inactive: [1] | [2] | [3] | [4]

C=C(C)C(=O)Nc1ccc(Cl)c(Cl)c1
inactive: [1] | [2] | [3] | [4]

CCCCSCCCC
inactive: [1] | [2] | [3] | [4]

Nc1ccc(N=Nc2ccccc2)c(N)n1
inactive: [1] | [2] | [3] | [4]

CC(=O)OC(C)OC(=O)C(C)c1ccc(-c2ccccc2)c(F)c1 (stereo not given)
inactive: [1] | [2] | [3] | [4]

CC1(C)C(=O)NC(=O)N1CO
inactive: [1] | [2] | [3] | [4]

CC(=O)OCc1ccc2c(c1)OCO2
inactive: [1] | [2] | [3] | [4]

CN(c1nccc(=O)[nH]1)C1CCN(c2nc3ccccc3n2Cc2ccc(F)cc2)CC1
inactive: [1] | [2] | [3] | [4]

O=c1[nH]c2ccccc2c(=O)n1CCCl
inactive: [1] | [2] | [3] | [4]

COc1ccc(Nc2ccccc2)c(C)c1
inactive: [1] | [2] | [3] | [4]

CCNc1nc(NC(C)(C)C)nc(OC)n1
inactive: [1] | [2] | [3] | [4]

NS(=O)(=O)c1cc(-c2nn[nH]n2)c(NCc2cccs2)cc1Cl
inactive: [1] | [2] | [3] | [4]

CCC(=O)O[C@]1(C(=O)CCl)[C@@H](C)C[C@H]2[C@@H]3CCC4=CC(=O)C=C[C@]4(C)[C@@]3(F)[C@@H](O)C[C@@]21C
inactive: [1] | [2] | [3] | [4]

Cc1cc(OCCOCC[N+](C)(C)Cc2ccccc2)ccc1C(C)(C)CC(C)(C)C
inactive: [4]
active: [1] 39.7 µM and 17.4 µM | [2] 56.1 µM and 30.9 µM | [3] 14.1 µM and 8.71 µM

C/C(=C\c1ccc(C(=O)O)cc1)c1ccc2c(c1)C(C)(C)CCC2(C)C
inactive: [1] | [2] | [3] | [4]

O=C(O)CCNC(=O)c1ccc(N=Nc2ccc(O)c(C(=O)O)c2)cc1
inactive: [1] | [2] | [3] | [4]

CCCCCOC(=O)Nc1nc(=O)n([C@@H]2O[C@H](C)[C@@H](O)[C@H]2O)cc1F
inactive: [1] | [2] | [3] | [4]

CCC(C)C(C)=O (stereo not given)
inactive: [1] | [2] | [3] | [4]

Nc1cc(N)cc(C(=O)O)c1
inactive: [1] | [2] | [3] | [4]

O=C1CCCCCCCCCCCC(=O)OCCO1
inactive: [1] | [2] | [3] | [4]

O=C(O)CCS
inactive: [1] | [2] | [3] | [4]

CCOC(=O)CC(=O)c1ccccc1
inactive: [1] | [2] | [3] | [4]

O=C1NC(c2ccccc2)(c2ccccc2)C(=O)N1COP(=O)(O)O
inactive: [1] | [2] | [3] | [4]

CC(=O)SCc1ccco1
inactive: [1] | [2] | [3] | [4]

CCCOc1ccccc1-c1nc2n[nH]nc2c(=O)[nH]1
inactive: [1] | [2] | [3] | [4]

Cc1c(C2(c3cc(Br)c(O)c(Br)c3C)OS(=O)(=O)c3ccccc32)cc(Br)c(O)c1Br
inactive: [1] | [2] | [3] | [4]

O=C[O][Al]([O]C=O)[O]C=O
inactive: [1] | [2] | [3] | [4]

O=S(=O)(O)CCCN1CCOCC1
inactive: [1] | [2] | [3] | [4]

S=C(S)NCCNC(=S)S
inactive: [1] | [2] | [3] | [4]
